Settings in all cases: mRNA level, 48 h; actives raise or lower the signal
Read-out in assay [1]: Interleukin 6 (IL6), IL6 (gene 3569)
As to the kind of experiment: LTEA_HepaRG_IL6: Life Technologies and Expression Analysis (LTEA) Assay for Interleukin 6 (IL6) using HepaRG (AID 2283509). The essentials:
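Changes in IL6 mRNA, up or down relative to 0.5% DMSO controls, were derived from concentration-response curves in human HepaRG cells treated for 48 h at up to 100 uM, with ACTB, GAPDH and POLR2A as normalizers.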

Read-out in assay [2]: Interleukin 6 Receptor (IL6R), IL6R (gene 3570)
As to the kind of experiment: LTEA_HepaRG_IL6R: Life Technologies and Expression Analysis (LTEA) Assay for Interleukin 6 Receptor (IL6R) using HepaRG (AID 2283510).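 On AC50: TaqMan qRT-PCR signal normalized to ACTB GAPDH and POLR2A housekeeping genes.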 The essentials: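 In this HepaRG screen, test chemicals act on cells for 48 h at up to 100 uM (eight half-log points, duplicate wells). IL6R expression is quantified by qRT-PCR after normalization to ACTB, GAPDH and POLR2A, with DMSO as baseline.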

Read-out in assay [3]: Potassium channel subfamily K member 1 (KCNK1), KCNK1 (gene 3775)
As to the kind of experiment: LTEA_HepaRG_KCNK1: Life Technologies and Expression Analysis (LTEA) Assay for Potassium channel subfamily K member 1 (KCNK1) using HepaRG (AID 2283511). The essentials:
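Human HepaRG cultures receive test chemicals for 48 h in 0.5% DMSO, top concentration 100 uM with half-log dilutions. Induction or suppression of KCNK1 mRNA relative to DMSO is derived by bidirectional fitting of qRT-PCR data.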

Read-out in assay [4]: Keratin 19 (KRT19), KRT19 (gene 3880)
As to the kind of experiment: LTEA_HepaRG_KRT19: Life Technologies and Expression Analysis (LTEA) Assay for Keratin 19 (KRT19) using HepaRG (AID 2283512). In a few lines:
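Differentiated human HepaRG cells, plated 48 h, were exposed in duplicate for 48 h in serum-free induction medium to eight half-log concentrations up to 100 uM in 0.5% DMSO. KRT19 mRNA was quantified by qRT-PCR, normalized to ACTB, GAPDH and POLR2A, and fitted bidirectionally versus DMSO.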

Read-out in assay [5]: JUN Transcription Factor, JUN (gene 3725)
As to the kind of experiment: LTEA_HepaRG_JUN: Life Technologies and Expression Analysis (LTEA) Assay for JUN Transcription Factor using HepaRG (AID 2283513). The essentials:
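Gene-expression endpoint: JUN mRNA (qRT-PCR, normalized to three reference genes) in HepaRG cultures treated 48 h with chemicals, duplicate wells, 100 uM maximum with half-log dilutions; bidirectional fitting relative to 0.5% DMSO.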

Read-out in assay [6]: Lipase C (LIPC), LIPC (gene 3990)
Description: LTEA_HepaRG_LIPC: Life Technologies and Expression Analysis (LTEA) Assay for Lipase C (LIPC) using HepaRG (AID 2283514). In a few lines:
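In this multiplexed gene-expression screen, human HepaRG cultures received test chemicals for 48 h across eight concentrations with 100 uM highest, in duplicate. Values reflect LIPC mRNA induction or suppression versus DMSO vehicle, from normalized qRT-PCR.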

Read-out in assay [7]: Lipoprotein lipase (LPL), LPL (gene 4023)
As to the kind of experiment: LTEA_HepaRG_LPL: Life Technologies and Expression Analysis (LTEA) Assay for Lipoprotein lipase (LPL) using HepaRG (AID 2283515). The essentials: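 Concentration-response testing used half-log steps from 100 uM in 0.5% DMSO on human HepaRG cells, 48 h, duplicate wells. Phenobarbital 1 mM served as induction control; LPL mRNA was normalized to ACTB, GAPDH, POLR2A.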

Read-out in assay [8]: MicroRNA 122 (MIR122), gene 406906
As to the kind of experiment: LTEA_HepaRG_MIR122: Life Technologies and Expression Analysis (LTEA) Assay for MicroRNA 122 (MIR122) using HepaRG (AID 2283516). Further: the transcript read is the microRNA miR-122. The essentials: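 Changes in transcript abundance, up or down relative to 0.5% DMSO vehicle, were scored after 48 h chemical treatment of HepaRG cells (maximum 100 uM). Quantification used TaqMan qRT-PCR normalized to housekeeping genes.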

Read-out in assay [9]: matrix metalloproteinase-10 (MMP10), MMP10 (gene 4319)
Description: LTEA_HepaRG_MMP10: Life Technologies and Expression Analysis (LTEA) Assay for matrix metalloproteinase-10 (MMP10) using HepaRG (AID 2283517). The essentials: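 In differentiated HepaRG cultures kept in 0.5% DMSO, test chemicals act for 48 h over an eight-point range with a top dose of 100 uM. Expression is then quantified by TaqMan RT-PCR against ACTB, GAPDH and POLR2A.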

Read-out in a further assay: MYC, MYC (gene 4609)
Description: LTEA_HepaRG_MYC: Life Technologies and Expression Analysis (LTEA) Assay for MYC using HepaRG (AID 2283518). In a few lines:
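Differentiated human HepaRG cells, plated 48 h then switched to serum-free induction medium, were exposed in duplicate for 48 h to 8-point half-log series up to 100 uM in 0.5% DMSO. MYC mRNA measured by qRT-PCR, normalized to ACTB/GAPDH/POLR2A.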

Read-out in assay [10]: matrix metalloproteinase-3 (MMP3), MMP3 (gene 4314)
As to the kind of experiment: LTEA_HepaRG_MMP3: Life Technologies and Expression Analysis (LTEA) Assay for matrix metalloproteinase-3 (MMP3) using HepaRG (AID 2283519). The essentials:
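Human liver HepaRG cultures received chemicals (top concentration 100 uM, 0.5% DMSO) for 48 h in duplicate. MMP3 mRNA induction or loss was then assessed via TaqMan qRT-PCR with housekeeping-gene normalisation.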

Read-out in assay [11]: Paternally Expressed 10 (PEG10), PEG10 (gene 23089)
As to the kind of experiment: LTEA_HepaRG_PEG10: Life Technologies and Expression Analysis (LTEA) Assay for Paternally Expressed 10 (PEG10) using HepaRG (AID 2283520). The essentials: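 After 48 h exposure of differentiated HepaRG cells (0.5% DMSO vehicle, eight concentrations up to 100 uM, duplicates), PEG10 mRNA was measured by TaqMan qRT-PCR. Values were normalised to endogenous control genes and analysed bidirectionally against vehicle.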

Read-out in assay [12]: Protein phosphatase 2A (PPP2R4), PTPA (gene 5524)
As to the kind of experiment: LTEA_HepaRG_PPP2R4: Life Technologies and Expression Analysis (LTEA) Assay for Protein phosphatase 2A (PPP2R4) using HepaRG (AID 2283522). In a few lines:
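Using HepaRG cultures maintained in 0.5% DMSO, chemicals are tested 48 h at up to 100 uM in duplicate. Induction or suppression of PPP2R4 mRNA, measured by qRT-PCR, is fitted bidirectionally against the vehicle baseline.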

Read-out in assay [13]: Phosphatase and tensin (PTEN), PTEN (gene 5728)
Description: LTEA_HepaRG_PTEN: Life Technologies and Expression Analysis (LTEA) Assay for Phosphatase and tensin (PTEN) using HepaRG (AID 2283523). In a few lines:
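Expression of PTEN is quantified in the human liver line HepaRG following two days of dosing (top concentration 100 uM, half-log dilutions, 0.5% DMSO). Values derive from bidirectional curve fitting relative to DMSO controls.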

Read-out in assay [14]: Pyruvate Dehydrogenase Kinase 4 (PDK4), PDK4 (gene 5166)
As to the kind of experiment: LTEA_HepaRG_PDK4: Life Technologies and Expression Analysis (LTEA) Assay for Pyruvate Dehydrogenase Kinase 4 (PDK4) using HepaRG (AID 2283525). The essentials:
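Eight-point, half-log concentration series (max 100 uM, 0.5% DMSO) applied to differentiated HepaRG cells for 48 h in duplicate. Endpoint: PDK4 mRNA induction or repression by qRT-PCR against DMSO baseline.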

Read-out in assay [15]: NAD(P)H dehydrogenase [quinone] 1 (NQO1), NQO1 (gene 1728)
Description: LTEA_HepaRG_NQO1: Life Technologies and Expression Analysis (LTEA) Assay for NAD(P)H dehydrogenase [quinone] 1 (NQO1) using HepaRG (AID 2283526). In a few lines:
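In this assay, gene expression is read by qRT-PCR after 48 h exposure of HepaRG cells to eight concentrations (max 100 uM, half-log) in 0.5% DMSO. Each chemical runs in duplicate, and activity is scored relative to vehicle.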

Read-out in assay [16]: Nuclear factor erythroid 2-related factor 2 (Homo sapiens) (UniProt Q16236)
As to the kind of experiment: LTEA_HepaRG_NFE2L2: Life Technologies and Expression Analysis (LTEA) Assay for Nuclear factor erythroid 2-related factor 2 (NFE2L2) Transcription Factor using HepaRG (AID 2283527).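 On outcome: TaqMan qRT-PCR transcript level normalised to ACTB GAPDH and POLR2A housekeeping genes.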 In a few lines:
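Human liver HepaRG line treated in duplicate for 48 h with an eight-point series topping at 100 uM. Gene expression of NFE2L2 by qRT-PCR, bidirectionally fitted against the vehicle control.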

Read-out in assay [17]: succinate dehydrogenase complex iron sulfur subunit B (SDHB), SDHB (gene 6390)
As to the kind of experiment: LTEA_HepaRG_SDHB: Life Technologies and Expression Analysis (LTEA) Assay for succinate dehydrogenase complex iron sulfur subunit B (SDHB) using HepaRG (AID 2283528). The essentials:
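HepaRG, 48 h exposure, 8-pt half-log series from 100 uM in 0.5% DMSO, duplicates. Readout: SDHB mRNA by Fluidigm qRT-PCR vs housekeeping genes; bidirectional fit relative to DMSO.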

Read-out in assay [18]: Nuclear factor NF-kappa-B p105 subunit (Homo sapiens) (UniProt P19838)
As to the kind of experiment: LTEA_HepaRG_NFKB1: Life Technologies and Expression Analysis (LTEA) Assay for Nuclear Factor Kappa B Subunit 1 (NFKB1) using HepaRG (AID 2283521).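 Further: TaqMan qRT-PCR transcript normalised to ACTB GAPDH and POLR2A housekeeping genes.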 The essentials: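 Differentiated human HepaRG cells were exposed for 48 h in serum-free induction medium to eight concentrations (top 100 uM, half-log steps, 0.5% DMSO), in duplicate. NFKB1 mRNA was measured by TaqMan qRT-PCR, normalized to ACTB/GAPDH/POLR2A, and fitted bidirectionally against DMSO.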

Read-out in assay [19]: solute carrier (SLC22A1), SLC22A1 (gene 6580)
Description: LTEA_HepaRG_SLC22A1: Life Technologies and Expression Analysis (LTEA) Assay for solute carrier (SLC22A1) using HepaRG (AID 2283524). In a few lines:
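Transcript induction or suppression of SLC22A1 in human HepaRG cultures is scored after 48 h chemical treatment, with DMSO (0.5%) as baseline for bidirectional fitting. Concentrations span eight half-log points topping at 100 uM.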

Activity calls are given as the source filed them. How the source made its calls: active means hit-call score of the fitted dose curve at least 0.9, where 1 is the maximum; inactive means score below 0.9.

Nuclear factor NF-kappa-B p105 subunit (Homo sapiens), sequence (P19838 whole entry, looked up): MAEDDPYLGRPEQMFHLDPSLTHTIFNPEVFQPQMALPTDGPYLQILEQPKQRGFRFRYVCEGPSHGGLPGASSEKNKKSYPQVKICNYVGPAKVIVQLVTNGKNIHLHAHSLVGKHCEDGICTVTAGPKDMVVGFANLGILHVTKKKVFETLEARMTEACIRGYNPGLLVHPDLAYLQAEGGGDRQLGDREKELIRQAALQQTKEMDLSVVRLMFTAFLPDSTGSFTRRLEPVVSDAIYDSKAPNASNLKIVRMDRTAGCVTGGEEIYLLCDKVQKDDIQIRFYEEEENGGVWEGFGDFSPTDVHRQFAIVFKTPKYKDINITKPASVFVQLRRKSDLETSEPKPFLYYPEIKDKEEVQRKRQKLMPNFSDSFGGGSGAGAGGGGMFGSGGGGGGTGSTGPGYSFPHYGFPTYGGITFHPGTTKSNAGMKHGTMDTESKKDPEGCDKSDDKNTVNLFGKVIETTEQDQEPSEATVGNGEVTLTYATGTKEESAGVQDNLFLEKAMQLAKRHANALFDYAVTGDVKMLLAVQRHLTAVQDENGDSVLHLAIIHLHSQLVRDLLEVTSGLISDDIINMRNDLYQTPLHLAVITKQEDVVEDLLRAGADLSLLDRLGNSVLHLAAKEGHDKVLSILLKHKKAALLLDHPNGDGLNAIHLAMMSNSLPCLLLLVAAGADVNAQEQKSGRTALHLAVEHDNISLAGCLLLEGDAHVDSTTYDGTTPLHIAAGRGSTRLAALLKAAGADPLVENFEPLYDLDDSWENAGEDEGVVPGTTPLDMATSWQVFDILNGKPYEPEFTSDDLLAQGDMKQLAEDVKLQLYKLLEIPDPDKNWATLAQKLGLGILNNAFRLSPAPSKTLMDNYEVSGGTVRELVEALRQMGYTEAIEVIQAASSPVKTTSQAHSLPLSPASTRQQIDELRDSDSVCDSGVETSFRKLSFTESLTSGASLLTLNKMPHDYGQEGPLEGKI
Nuclear factor erythroid 2-related factor 2 (Homo sapiens), sequence (Q16236 whole entry, looked up): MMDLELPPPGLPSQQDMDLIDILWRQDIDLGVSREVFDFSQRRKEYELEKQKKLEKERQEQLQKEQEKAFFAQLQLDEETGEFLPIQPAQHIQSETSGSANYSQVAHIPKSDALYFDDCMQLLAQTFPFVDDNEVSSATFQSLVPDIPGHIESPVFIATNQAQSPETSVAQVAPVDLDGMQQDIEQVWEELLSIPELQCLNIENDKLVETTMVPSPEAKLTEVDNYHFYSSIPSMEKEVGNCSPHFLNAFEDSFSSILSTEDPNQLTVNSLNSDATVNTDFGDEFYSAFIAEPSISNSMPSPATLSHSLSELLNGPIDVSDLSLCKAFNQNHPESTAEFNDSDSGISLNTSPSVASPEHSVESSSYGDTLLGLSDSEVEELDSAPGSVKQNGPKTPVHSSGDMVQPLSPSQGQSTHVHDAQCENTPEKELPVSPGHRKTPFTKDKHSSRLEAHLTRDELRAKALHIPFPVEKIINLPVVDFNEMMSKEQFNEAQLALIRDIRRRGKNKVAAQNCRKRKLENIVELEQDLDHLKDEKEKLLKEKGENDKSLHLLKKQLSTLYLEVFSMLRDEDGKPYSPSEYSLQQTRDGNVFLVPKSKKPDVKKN

In the case of `CN1CCC[C@H]1c1cccnc1`, the compound was called inactive in assay [1], in [2], in [3], in [4], in [5] and in assay [6]. Moreover, the outcome in assay [7] was “inactive”; in assay [8] it was “inactive”; in assay [9], “inactive”; in the assay with MYC, MYC (gene 4609) it was “inactive”; in assay [10] it was “inactive”; in assay [11], “inactive”. In addition, the call in assay [12], in assay [13], in assay [14], in [15], in assay [16] and in [17] was inactive.
Consider `O=c1c(-c2ccc(O)cc2)coc2cc(O)ccc12`, for which the compound was classed as inactive in assay [1], in assay [2], in assay [3], in assay [4], in assay [5] and in [6]. Besides, the outcome is “inactive” in assay [7]; “inactive” in assay [8]; “inactive” in assay [9]; “inactive” with MYC, MYC (gene 4609); “inactive” in [11]; “inactive” in assay [18]. In addition, the call in assay [12], in assay [13], in assay [19], in assay [14], in [15] and in assay [16] was inactive. Further, the compound was called inactive in assay [17].
For `CC(=O)CC(C)(C)O`, the result in [1], in [2], in assay [3], in assay [4], in assay [5] and in assay [6] was inactive. The outcome in assay [7], in assay [8], in assay [9], in assay [10], in assay [11] and in assay [18] was inactive. Moreover, the outcome in assay [12], in assay [13], in [14], in assay [15], in assay [16] and in [17] was inactive. Besides, the concentration at half-maximal activity (AC50) with MYC, MYC (gene 4609) is 0.118 µM (active).
For the compound `CCCCCCCC(=O)O`, the compound was called inactive in assay [1], in assay [2], in [3], in [4], in assay [5] and in assay [6]. Also, the outcome in assay [7] was “inactive”; in [8], “inactive”; in [9], “inactive”; with MYC, MYC (gene 4609) it was “inactive”; in [10] it was “inactive”; in [11], “inactive”. Also, the call in assay [12], in [13], in [19], in [14], in assay [15] and in assay [17] was inactive. For the same compound, in [16], the AC50 is 12.3 µM (active).
Turning to `CCC(=C(c1ccc(O)cc1)c1ccc(OCCN(C)C)cc1)c1ccccc1`, the AC50 is 91.8 µM (active) in assay [1]; 93.2 µM (active) in [2]; 89.3 µM (active) in assay [5]; 88.8 µM (active) in assay [8]; 72.4 µM (active) in [9]; 77.7 µM (active) with MYC, MYC (gene 4609). The compound was classed as inactive in [3], in assay [4], in [6], in [7], in [10] and in assay [11]. Moreover, the result in assay [18], in assay [12], in [13], in [14], in assay [15] and in assay [16] was inactive. The compound was classed as inactive in [17].
